Results: PubChem BioAssay (EPA / NIEHS)
Where “and” joins values, the source holds several entries; their conditions need not be identical. Equal values may be shown once. A structure can be active in one record and inactive in another. Calls of active or inactive are those of the source. Rule for the calls: active = hit-call score of the fitted dose curve at least 0.9, where 1 is the maximum; inactive = score below 0.9.

Experiments:
[1] = read-out: Interleukin-1 alpha (IL1a), IL1A (gene 3552); assay: BSK_KF3CT_IL1a: BioMAP Diversity Plus: KF3CT Assay for Interleukin-1 alpha (IL1a) Biomarker Activity (AID 2283070); conditions: primary human keratinocytes with fibroblasts; actives raise or lower the signal
In short: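 Readout is IL-1a level by ELISA, compared bidirectionally with DMSO as baseline. Cells: human keratinocytes co-cultured with foreskin fibroblasts, harvested 24 h post-dose.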

[2] = read-out: TIMP metallopeptidase inhibitor 2 (TIMP2), TIMP2 (gene 7077); assay: BSK_KF3CT_TIMP2: BioMAP Diversity Plus: KF3CT Assay for TIMP metallopeptidase inhibitor 2 (TIMP2) Biomarker Activity (AID 2283071); conditions: primary human keratinocytes with fibroblasts; actives raise or lower the signal
In short: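 Measurements come from ELISA detection of TIMP-2 at 24 hours in a dosed human keratinocyte and foreskin fibroblast co-culture. DMSO serves as negative control and baseline.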

[3] = read-out: Transforming growth factor beta 1 (TGFb1), TGFB1 (gene 7040); assay: BSK_KF3CT_TGFb1: BioMAP Diversity Plus: KF3CT Assay for Transforming growth factor beta 1 (TGFb1) Biomarker Activity (AID 2283072); conditions: primary human keratinocytes with fibroblasts; actives raise or lower the signal
In short: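 TGF-b1 ELISA on a 24 h dosed co-culture of human keratinocytes and foreskin fibroblasts; cytotoxicity tracked in parallel cultures by SRB staining.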

[4] = read-out: Matrix Metallopeptidase 9 (MMP9), MMP9 (gene 4318); assay: BSK_KF3CT_MMP9: BioMAP Diversity Plus: KF3CT Assay for Matrix Metallopeptidase 9 (MMP9) Biomarker Activity (AID 2283074); conditions: primary human keratinocytes with fibroblasts; actives raise or lower the signal;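 for AC50: MMP9 protein level quantified by ELISA in the co-culture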
In short: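 Values come from bidirectional fitting relative to DMSO of MMP-9 levels, which were measured by ELISA. Measurements were taken 24 h after chemical dosing of a keratinocyte and foreskin fibroblast co-culture.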

[5] = read-out: urokinase plasminogen activator (uPA), PLAU (gene 5328); assay: BSK_KF3CT_uPA: BioMAP Diversity Plus: KF3CT Assay for urokinase plasminogen activator (uPA) Biomarker Activity (AID 2283075); conditions: primary human keratinocytes with fibroblasts; actives raise or lower the signal
In short: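 Values derive from bidirectional fitting against DMSO controls. Keratinocyte/foreskin fibroblast co-cultures received chemical; 24 h later uPA was detected by ELISA, with SRB total-protein staining in parallel wells for overt cytotoxicity.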

[6] = read-out: E-selectin (Homo sapiens) (UniProt P16581); assay: BSK_LPS_Eselectin: BioMAP Diversity Plus: LPS Assay for Eselectin Biomarker Activity (AID 2283077); conditions: primary human HUVEC with PBMC; actives raise or lower the signal
In short: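 Primary human vascular co-culture (endothelium plus PBMC) was dosed with chemical, then E-selectin quantified by ELISA at 24 h. Endpoint values derive from bidirectional curve fitting relative to DMSO.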

[7] = BSK_LPS_SRB: Viability Assessment in the BioMAP Diversity Plus: LPS Assay (AID 2283079); conditions: primary human HUVEC with PBMC;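 note: total protein by sulforhodamine B absorbance as a cytotoxicity measure; measured one day after compound addition; fitted in both directions against DMSO so loss or gain of signal counts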
In short: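 Readout is SRB absorbance at 560 nm (0.1% stain, TCA-fixed parallel cultures) as a total-protein cytotoxicity measure. Cells: primary human umbilical vein endothelium plus peripheral blood mononuclear cells, 24 h after chemical exposure; DMSO served as baseline.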

[8] = read-out: Interleukin-1 alpha (IL1a), IL1A (gene 3552); assay: BSK_LPS_IL1a: BioMAP Diversity Plus: LPS Assay for Interleukin-1 alpha (IL1a) Biomarker Activity (AID 2283080); conditions: primary human HUVEC with PBMC; actives raise or lower the signal
In short: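 ELISA read-out of IL-1 alpha from a human primary vascular co-culture (endothelium plus PBMC) under LPS, sampled 24 hours post-dosing. Activity was fitted in both directions relative to DMSO controls.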

[9] = read-out: Monocyte Chemoattractant Protein-1 (MCP1), CCL2 (gene 6347); assay: BSK_LPS_MCP1: BioMAP Diversity Plus: LPS Assay for Monocyte Chemoattractant Protein-1 (MCP1) Biomarker Activity (AID 2283081); conditions: primary human HUVEC with PBMC; actives raise or lower the signal;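 for AC50: secreted MCP-1 protein quantified by ELISA in culture supernatant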
In short: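 Human endothelial–PBMC co-cultures were dosed with chemical, then LPS-driven MCP-1 levels were quantified by ELISA at 24 h. Activity in either direction was fitted versus DMSO negative control.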

[10] = BSK_LPS_PGE2: BioMAP Diversity Plus: LPS Assay for Prostaglandin E2 (PGE2) Biomarker Activity (AID 2283082); conditions: primary human HUVEC with PBMC; actives raise or lower the signal;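 for AC50: secreted prostaglandin E2 measured by ELISA in LPS-stimulated co-culture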
In short: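 Primary human endothelial cells and blood mononuclear cells, co-cultured with LPS, receive test chemical; PGE2 ELISA follows at 24 h, with SRB-stained parallel cultures flagging cytotoxicity.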

[11] = read-out: Macrophage colony-stimulating factor (MCSF), CSF1 (gene 1435); assay: BSK_LPS_MCSF: BioMAP Diversity Plus: LPS Assay for Macrophage colony-stimulating factor (MCSF) Biomarker Activity (AID 2283083); conditions: primary human HUVEC with PBMC; actives raise or lower the signal
In short: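 ELISA readout of M-CSF after 24 h compound exposure in a human endothelial/PBMC co-culture. Activity, in either direction, is fitted relative to DMSO vehicle.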

[12] = read-out: Tissue Factor, F3 (gene 2152); assay: BSK_LPS_TissueFactor: BioMAP Diversity Plus: LPS Assay for Tissue Factor Biomarker Activity (AID 2283084); conditions: primary human HUVEC with PBMC; actives raise or lower the signal
In short: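 ELISA signal for cell-surface Tissue Factor (CD142) was read 24 h after compound dosing of an LPS-stimulated human endothelial–PBMC primary co-culture. Gain or loss of signal was scored relative to DMSO.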

[13] = read-out: Tumor necrosis factor (Homo sapiens) (UniProt P01375); assay: BSK_LPS_TNFa: BioMAP Diversity Plus: LPS Assay for Tumour Necrosis Factor alpha (TNFa) Biomarker Activity (AID 2283085); conditions: primary human HUVEC with PBMC; actives raise or lower the signal;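 for AC50: TNFa protein level quantified by ELISA in the co-culture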
In short: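 ELISA-based TNFa endpoint in a human endothelial–PBMC co-culture sampled 24 h post-exposure. Curves were fitted in both directions using DMSO as baseline of activity.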

[14] = read-out: Vascular cell adhesion molecule 1 (VCAM1), VCAM1 (gene 7412); assay: BSK_LPS_VCAM1: BioMAP Diversity Plus: LPS Assay for Vascular cell adhesion molecule 1 (VCAM1) Biomarker Activity (AID 2283086); conditions: primary human HUVEC with PBMC; actives raise or lower the signal
In short: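 Measured by ELISA: VCAM-1 in LPS-activated HUVEC/PBMC co-cultures 24 h after treatment. Values reflect bidirectional fitting with DMSO as baseline.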

[15] = read-out: CD38, CD38 (gene 952); assay: BSK_SAg_CD38: BioMAP Diversity Plus: SAg Assay for CD38 Biomarker Activity (AID 2283087); conditions: primary human HUVEC with PBMC; actives raise or lower the signal
In short: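 Measures CD38 on a human endothelial/PBMC co-culture driven by SEB and TSST-1, 24 h after compound exposure, using ELISA with fluorescence detection; DMSO defines baseline for bidirectional curve fitting.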

[16] = read-out: CD40, CD40 (gene 958); assay: BSK_SAg_CD40: BioMAP Diversity Plus: SAg Assay for CD40 Biomarker Activity (AID 2283088); conditions: primary human HUVEC with PBMC; actives raise or lower the signal
In short: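 Compounds were dosed onto a human primary endothelial–PBMC co-culture, and after 24 h CD40 was quantified by ELISA using a fluorescence signal. Activity in either direction was fitted relative to DMSO.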

[17] = read-out: CD69, CD69 (gene 969); assay: BSK_SAg_CD69: BioMAP Diversity Plus: SAg Assay for CD69 Biomarker Activity (AID 2283089); conditions: primary human HUVEC with PBMC; actives raise or lower the signal;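 for AC50: cell surface CD69 protein quantified by ELISA with fluorescence detection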
In short: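 Endothelial/PBMC co-culture; chemical added; 24 h incubation; CD69 ELISA with fluorescence detection; bidirectional fit vs DMSO.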

[18] = read-out: C-C motif chemokine 2 (Homo sapiens) (UniProt P13500); assay: BSK_KF3CT_MCP1: BioMAP Diversity Plus: KF3CT Assay for Monocyte Chemoattractant Protein 1 (MCP1/CCL2) Biomarker Activity (AID 2283073); conditions: primary human keratinocytes with fibroblasts; actives raise or lower the signal
In short: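 ELISA readout of MCP-1 after 24 h chemical dosing of a human skin primary co-culture of keratinocytes and foreskin fibroblasts. Activity was fitted in both directions against DMSO.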

[19] = read-out: CD40, CD40 (gene 958); assay: BSK_LPS_CD40: BioMAP Diversity Plus: LPS Assay for CD40 Biomarker Activity (AID 2283076); conditions: primary human HUVEC with PBMC; actives raise or lower the signal
In short: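 Cells were dosed, incubated 24 h, then assayed for CD40 by ELISA. Gain or loss of signal was analysed relative to DMSO controls. The culture paired human umbilical vein endothelium with peripheral blood mononuclear cells.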

[20] = read-out: Interleukin-8 (IL8), CXCL8 (gene 3576); assay: BSK_LPS_IL8: BioMAP Diversity Plus: LPS Assay for Interleukin-8 (IL8) Biomarker Activity (AID 2283078); conditions: primary human HUVEC with PBMC; actives raise or lower the signal
In short: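 Readout is IL-8 by ELISA, taken 24 h after compounds were added to LPS-stimulated endothelial/PBMC co-cultures. Both increases and decreases relative to DMSO control were scored through bidirectional fitting.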

Measured: AC50

E-selectin (Homo sapiens), sequence (P16581 whole entry, looked up): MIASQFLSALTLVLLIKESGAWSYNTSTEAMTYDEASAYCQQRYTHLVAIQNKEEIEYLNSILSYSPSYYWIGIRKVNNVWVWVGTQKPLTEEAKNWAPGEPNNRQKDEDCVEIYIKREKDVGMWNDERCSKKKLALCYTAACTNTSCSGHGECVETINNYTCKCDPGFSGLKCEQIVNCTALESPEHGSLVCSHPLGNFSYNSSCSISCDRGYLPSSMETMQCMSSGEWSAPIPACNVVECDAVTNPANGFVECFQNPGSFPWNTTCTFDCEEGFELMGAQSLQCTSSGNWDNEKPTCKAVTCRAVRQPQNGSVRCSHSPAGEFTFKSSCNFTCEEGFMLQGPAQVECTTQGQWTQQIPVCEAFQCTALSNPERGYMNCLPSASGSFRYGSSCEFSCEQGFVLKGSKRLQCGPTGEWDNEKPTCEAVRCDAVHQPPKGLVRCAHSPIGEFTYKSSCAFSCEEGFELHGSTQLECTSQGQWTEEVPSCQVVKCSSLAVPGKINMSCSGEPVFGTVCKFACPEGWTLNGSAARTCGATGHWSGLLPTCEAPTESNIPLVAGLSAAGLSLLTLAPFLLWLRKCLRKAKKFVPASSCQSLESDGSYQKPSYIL
Tumor necrosis factor (Homo sapiens), sequence (P01375 whole entry, looked up): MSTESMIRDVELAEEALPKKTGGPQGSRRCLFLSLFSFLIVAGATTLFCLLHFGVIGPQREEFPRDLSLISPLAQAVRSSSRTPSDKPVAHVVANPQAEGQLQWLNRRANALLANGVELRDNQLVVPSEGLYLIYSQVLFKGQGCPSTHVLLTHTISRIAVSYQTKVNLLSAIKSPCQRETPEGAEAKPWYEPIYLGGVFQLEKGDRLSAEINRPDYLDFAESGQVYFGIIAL

COc1ccc(O)c(C(C)(C)C)c1
inactive: [1] | [2] | [3] | [4] | [5] | [6] | [7] | [8] | [9] | [11] | [12] | [13] | [14] | [15] | [16] | [17]
active: [10] 1.71 µM and 2.48 µM and 4.59 µM | [16] 28.9 µM

CO/C=C(/C(=O)OC)c1ccccc1COc1cccc(C(F)(F)F)n1
active: [3] 5.13 µM | [4] 12.7 µM | [6] 7.16 µM | [7] 10.6 µM | [9] 4.01 µM | [11] 12 µM | [13] 783 nM | [14] 13.4 µM | [15] 6.48 µM | [16] 7.75 µM | [17] 5.07 µM
inactive: [1] | [2] | [18] | [8] | [10] | [12]

O=C(O)C(F)(F)C(F)(F)C(F)(F)C(F)(F)C(F)(F)C(F)(F)C(F)(F)C(F)(F)C(F)(F)F
active: [2] 31 µM and 45 µM and 44.7 µM | [3] 30.8 µM | [18] 22.7 µM and 27.9 µM and 18.5 µM | [4] 20 µM and 30.2 µM and 27.5 µM | [5] 31.4 µM and 55 µM and 50.7 µM | [19] 30 µM and 49.1 µM | [6] 53.8 µM and 51 µM | [7] 31.3 µM and 56.6 µM and 54.8 µM | [8] 45.7 µM and 45.5 µM | [9] 33.2 µM and 54.1 µM and 54.5 µM | [10] 24.7 µM and 39 µM | [11] 58.7 µM and 52.5 µM | [12] 45.6 µM and 50.6 µM | [13] 54.1 µM and 43.6 µM | [14] 31.2 µM and 56.6 µM and 55.5 µM | [15] 30.4 µM and 53 µM and 51.9 µM | [16] 32.3 µM and 51.6 µM and 44.6 µM | [17] 29.2 µM and 46.9 µM and 46.4 µM
inactive: [19] | [6] | [8] | [10] | [11] | [12] | [13]

CCCCCCOC(=O)c1ccccc1C(=O)OCCCCCC
active: [9] 34.9 µM | [11] 20 µM | [14] 20 µM | [15] 32.1 µM | [16] 32.9 µM
inactive: [1] | [2] | [3] | [4] | [6] | [7] | [8] | [10] | [12] | [13] | [17]

Cc1cc2c3c(c1)C(c1ccccc1)=N[C@@H](NC(=O)c1ccncc1)C(=O)N3CC2
inactive: [1] | [2] | [3] | [18] | [4] | [6] | [20] | [7] | [9] | [10] | [12] | [14]
active: [8] 3.97 µM | [11] 4.6 µM | [13] 7300 nM | [15] 11.8 µM | [16] 20 µM | [17] 5.02 µM
